19 compounds from PubChem BioAssay (NCATS) can be followed below.

Test [1] in a line: qHTS profiling for inhibitors of Plasmodium falciparum proliferation (AID 504749).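 For activity, negative = inhibition: 0% = DMSO vehicle and full inhibition = artemisinin control.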 Note: nearly all actives have a fitted effect of over 60% in size. To be noted: P. falciparum in erythrocytes, SYBR Green DNA, 72 h. The gist of the method:
(§1)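 Each compound contacts P. falciparum-infected red blood cells for 72 h at 37 C; lysis buffer (Tris, EDTA, saponin, Triton X, SYBR Green I) is added and fluorescence measured next morning; values normalized to controls.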

Test [2] has as its system 3D7. Described as above. To be noted: P. falciparum in erythrocytes, SYBR Green DNA, 72 h; series mostly up to 28.7 µM. In short, it runs like this: as §1
Test [3] has as its system 7G8. The test is described as above. The following applies: P. falciparum in erythrocytes, SYBR Green DNA, 72 h; series mostly up to 28.7 µM. The gist of the method:
as §1

Test [4] has as its system AA1029. The test is described as above. To be noted: P. falciparum in erythrocytes, SYBR Green DNA, 72 h; series mostly up to 28.7 µM. The gist of the method: as §1
Test [5] has as its system AS120. The description is as above. To be noted: P. falciparum in erythrocytes, SYBR Green DNA, 72 h; series mostly up to 28.7 µM. The gist of the method: as §1
Test [6] concerns ATS189. The test is described as above. To be noted: P. falciparum in erythrocytes, SYBR Green DNA, 72 h; series mostly up to 28.7 µM. The gist of the method:
as §1

Test [7] relates to ATS95. The test is described as above. To be noted: P. falciparum in erythrocytes, SYBR Green DNA, 72 h; series mostly up to 28.7 µM. The gist of the method:
as §1

Test [8] has as its system C2A. The description is as above. To be noted: P. falciparum in erythrocytes, SYBR Green DNA, 72 h; series mostly up to 28.7 µM. The gist of the method:
as §1

Test [9] has as its system CP185. Described as above. To be noted: P. falciparum in erythrocytes, SYBR Green DNA, 72 h; series mostly up to 28.7 µM. The gist of the method:
as §1

In test [10] the test system is CP191. The test is described as above. To be noted: P. falciparum in erythrocytes, SYBR Green DNA, 72 h; series mostly up to 28.7 µM. The gist of the method: as §1
Test [11] relates to CP192. Described as above. To be noted: P. falciparum in erythrocytes, SYBR Green DNA, 72 h; series mostly up to 28.7 µM. In short, it runs like this:
as §1

Test [12] has as its system CP194. The description is as above. The following applies: P. falciparum in erythrocytes, SYBR Green DNA, 72 h; series mostly up to 28.7 µM. The gist of the method: as §1
In test [13] the test system is CP201. The description is as above. To be noted: P. falciparum in erythrocytes, SYBR Green DNA, 72 h; series mostly up to 28.7 µM. In short, it runs like this: as §1
The test system of test [14] is CP211. The description is as above. The following applies: P. falciparum in erythrocytes, SYBR Green DNA, 72 h; series mostly up to 28.7 µM. In short, it runs like this:
as §1

In test [15] the test system is CP215. The description is as above. The following applies: P. falciparum in erythrocytes, SYBR Green DNA, 72 h; series mostly up to 28.7 µM. The gist of the method: as §1
Test [16] relates to CP217. Described as above. To be noted: P. falciparum in erythrocytes, SYBR Green DNA, 72 h; series mostly up to 28.7 µM. The gist of the method:
as §1

Test [17] deals with CP203. Described as above. To be noted: P. falciparum in erythrocytes, SYBR Green DNA, 72 h; series mostly up to 28.7 µM. In short, it runs like this: as §1
The mark [18] stands for this setting: at 28.7 µM (top of the series), parasite line A.
Where [19] appears, read: at 28.7 µM (top of the series), parasite line B.
Where [20] appears, read: at 12.8 µM (top of the series), parasite line A.
[21] abbreviates: at 12.8 µM (top of the series), parasite line B.

Inconclusive results are not listed. Unmarked numbers belong to inactive results. The source made the active and inactive calls. Calls come from the whole dose curve; as a rule, active = well fitted inhibition curve with a large enough effect; inconclusive = small, poorly fitted or top-dose-only effect; inactive = flat fitted curve, though single readings scatter.
Potency is the fitted concentration of half-maximal effect.

Take `C[C@](N)(Cc1ccc(O)cc1)C(=O)O`: the activity, negative = inhibition is 4.44% in test [1] (setting [18]) and 11.9% in test [1] (setting [19]). For the same compound, the Potency result in test [2], in [3], in test [4], in test [5], in [6] and in test [7] was “inactive” throughout. In addition, the Potency entry in test [8], in test [9], in [10], in test [11], in test [12] and in test [13] was “inactive” in each case. Further, the Potency result in test [14], in test [15] and in test [16] was “inactive” each time.
On to `Oc1cn2c(n1)Nc1ccc(Cl)c(Cl)c1C2`, for which the figures for the activity, negative = inhibition in [1] (setting [18]) and in test [1] (setting [19]) were 7.35% and -8.41%, respectively. Besides, the Potency entry in test [2], in test [3], in test [4], in test [5], in [6] and in test [7] was “inactive” in each case. Further, the Potency entry in [8], in [9], in test [10], in test [11], in [12] and in [17] was “inactive” throughout. The Potency result in [14], in test [15] and in test [16] was “inactive” each time.
Consider `O=S(=O)(O)NC1CCCCC1`, for which the activity, negative = inhibition in [1] (setting [18]) was 2.07%; in [1] (setting [19]), 5.79%. The Potency result in [2], in test [3], in test [4], in test [5], in [6] and in [7] was “inactive” in each case. The Potency result in test [8], in test [9], in test [10], in [11], in [12] and in test [13] was “inactive” each time. Moreover, the Potency entry in test [14], in test [15] and in test [16] was “inactive” in each case.
As for `NS(=O)(=O)c1cc2c(cc1Cl)NC(CSCc1ccccc1)=NS2(=O)=O`, the activity, negative = inhibition is 2.74% in test [1] (setting [20]) and 12.8% in [1] (setting [21]). The Potency result in test [2], in test [3], in [4], in [5], in test [6] and in test [7] was “inactive” in each case. Besides, the Potency result in test [8], in test [9], in [10], in test [11], in test [12] and in test [13] was “inactive” in each case. Besides, the Potency entry in test [14], in [15] and in [16] was “inactive” throughout.
Consider `CNCCCC1c2ccccc2C=Cc2ccccc21`, for which the activity, negative = inhibition was 3.94% in [1] (setting [20]) and -1.98% in [1] (setting [21]). For the same compound, the Potency entry in [2], in [5], in test [6], in test [8], in [9] and in [11] was “inactive” each time. Further, the Potency result in test [13] and in test [14] was “inactive” each time. For the same compound, the Potency in test [3] was 5.62 µM (active).
As for `COCCOC(=O)C1=C(C)NC(C)=C(C(=O)OC/C=C/c2ccccc2)C1c1cccc([N+](=O)[O-])c1` (stereo not given), the Potency in test [2] was 12.6 µM (active); in test [3] it was 7.94 µM (active); in test [4], 8.91 µM (active); in test [5] it was 11.2 µM (active).
Turning to `CCCc1c(OCCCCc2nn[nH]n2)ccc(C(C)=O)c1O`, in test [1] (setting [19]), the activity, negative = inhibition was -24.5%. In addition, the Potency result in [2], in [4], in test [5], in test [7], in test [8] and in test [9] was “inactive” in each case. The Potency entry in test [11], in test [12], in test [13], in test [17], in test [14] and in test [15] was “inactive” throughout. The Potency result in [16] was “inactive”. Further, the Potency in test [3] was 12.6 µM (active).
For the compound `Cc1cc(C(C#N)c2ccc(Cl)cc2)c(Cl)cc1NC(=O)c1cc(I)cc(I)c1O` (stereo not given), the activity, negative = inhibition in [1] (setting [18]) is 8.49%; in test [1] (setting [19]), 7.42%. For the same compound, the Potency entry in test [2], in [4], in [5], in test [6], in test [7] and in [8] was “inactive” throughout. Moreover, the Potency result in [9], in test [10], in [11], in [12], in test [13] and in test [14] was “inactive” each time. Also, the Potency result in test [15] and in test [16] was “inactive” in each case.
In the case of `OCCN1CCN(CCCN2c3ccccc3Sc3ccc(Cl)cc32)CC1`, the Potency in test [3] was 4.47 µM (active); in [4], 3.55 µM (active); in test [5] it was 3.98 µM (active); in test [10], 3.16 µM (active). The Potency entry in test [8] and in test [11] was “inactive” in each case.
Turning to `OCc1cc(C(O)CNCCCCCCOCCCCc2ccccc2)ccc1O` (stereo not given), the activity, negative = inhibition in test [1] (setting [19]) is -10.7%. Further, the Potency entry in test [2], in [4], in test [5], in [6], in test [7] and in test [8] was “inactive” throughout. Besides, the Potency result in [9], in test [11], in [12], in test [13] and in test [16] was “inactive” each time.
As for `c1ccc(CN(CC2=NCCN2)c2ccccc2)cc1`, the activity, negative = inhibition in test [1] (setting [18]) was -1.61%; in test [1] (setting [19]) it was -1.95%. The Potency entry in test [2], in test [10], in [11], in test [13], in test [14] and in [16] was “inactive” each time. In test [3], the Potency is 4.47 µM (active).
On to `CN(C)CCCN1c2ccccc2Sc2ccc(Cl)cc21`, for which the Potency is 10 µM (active) in test [3], 11.2 µM (active) in test [7] and 15.1 µM (active) in test [15]. The Potency entry in test [13] is “inactive”.
Take `CC(C)(C)NCC(O)COc1ccc(NC(=O)NC2CCCCC2)cc1` (stereo not given): the activity, negative = inhibition in test [1] (setting [19]) was 2.44%. Further, the Potency entry in test [2], in [4], in test [5], in test [6], in test [7] and in test [8] was “inactive” in each case. Further, the Potency entry in test [9], in test [10], in test [11], in test [12], in [13] and in test [14] was “inactive” each time. Besides, the Potency entry in [15] and in [16] was “inactive” in each case.
Take `CCN(CC)CCNC(C(=O)OCCC(C)C)c1ccccc1` (stereo not given): the activity, negative = inhibition in test [1] (setting [18]) is 6.18%; in test [1] (setting [19]) it was 14.1%. Further, the Potency result in test [2] and in test [14] was “inactive” in each case. Moreover, the values for the Potency in test [3] and in test [17] were 12.6 µM (active) and 9.53 µM (active), respectively.
On to `CSc1ccc2c(c1)C(N1CCN(C)CC1)Cc1ccccc1S2` (stereo not given), for which, in test [3], the Potency is 10 µM (active). For the same compound, the Potency entry in [11] and in test [13] was “inactive” in each case.
On to `CN(C)CCN(Cc1ccccc1)c1ccccn1`, for which the activity, negative = inhibition in [1] (setting [18]) is -2.14%; in test [1] (setting [19]), 9.22%. In addition, the Potency entry in test [2], in [3], in [8], in test [9], in test [10] and in [11] was “inactive” each time. In addition, the Potency result in test [12], in test [13], in test [14], in [15] and in test [16] was “inactive” each time.
Regarding `Cc1cc(N)c2ccccc2[n+]1CCCCCCCCCC[n+]1c(C)cc(N)c2ccccc21`, the Potency in test [1] (parasite line B) was 14.1 µM (active); in test [2], 0.708 µM (active); in [3], 0.0355 µM (active); in test [4] it was 0.316 µM (active); in test [5] it was 7.94 µM (active); in [6] it was 0.316 µM (active). Also, the Potency is 0.282 µM (active) in test [8]; 0.316 µM (active) in test [9]; 0.0501 µM (active) in test [10]; 0.361 µM (active) in [12]; 0.642 µM (active) in test [13]; 0.144 µM (active) in [14]. For the same compound, the figures for the Potency in test [15] and in test [16] were 0.809 µM (active) and 0.447 µM (active), respectively.
Take `CC[C@@]1(c2ccccc2)NC(=O)N(C)C1=O`: the activity, negative = inhibition in [1] (setting [18]) is -2.42%; in [1] (setting [19]) it was 13.3%. The Potency entry in test [2], in test [4], in test [5], in [6], in test [7] and in test [8] was “inactive” each time. The Potency entry in test [9], in test [10], in test [11], in test [12], in [13] and in test [14] was “inactive” each time. Besides, the Potency result in test [15] and in test [16] was “inactive” throughout.
Turning to `C[C@]12C[C@H](O)[C@H]3[C@@H](CCC4=CC(=O)CC[C@@]43C)[C@@H]1CC[C@@H]2C(=O)CO`, the Potency entry in test [2], in test [3], in [11], in test [12], in test [13] and in [17] was “inactive” each time. Moreover, the Potency entry in [14] and in [15] was “inactive” in each case.
